Our source for the Potency and outcome values is PubChem BioAssay (Tox21).

Activity calls are given as the source filed them. Unless noted, calls follow the shape of the dose curve; as a rule, active = well fitted curve in the direction sought with a large enough effect in the repeat runs; inconclusive = weak or mixed curves; inactive = no such curve, though single readings can be large; an effect the other way counts as inactive or inconclusive.

A short description of assay [1]: qHTS assay to identify small molecule antagonists of the thyroid receptor (TR) signaling pathway (AID 743065). Also: nearly all actives have a fitted effect of over 55% in size. Also: potency is read from the fitted curve at half-maximal effect. The method, boiled down:
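GH3.TRE-Luc rat pituitary cells (two TREs driving luciferase) were dosed with compound, then stimulated with 1 nM T3 (final) for 23.5 h at 37 C. ONE-Glo luminescence was the read-out, with CellTiter-Fluor fluorescence as the cytotoxicity counter-screen.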
A general note: In qHTS, concentration-response curves come from the screen itself.

In assay [2] the test system is thyroid hormone receptor (rat, GH3 cells). Briefly: qHTS assay to identify small molecule agonists of the thyroid receptor (TR) signaling pathway (AID 743066; calls by dose curve).
The nature of assay [3]: qHTS assay to identify small molecule antagonists of the estrogen receptor alpha (ER-alpha) signaling pathway - cell viability counter screen (AID 743074; calls by dose curve;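 also: HEK293 cells carrying ER-alpha-UAS-bla reporter stimulated with 17beta-estradiol; nearly all actives have a fitted effect of over 45% in size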; also: potency is read from the fitted curve at half-maximal effect).
The target of assay [4] is Estrogen receptor (Homo sapiens) (UniProt P03372). Briefly: qHTS assay to identify small molecule agonists of the estrogen receptor alpha (ER-alpha) signaling pathway using the BG1 cell line (AID 743079). Also: nearly all actives have a fitted effect of over 20% in size. Also: potency is read from the fitted curve at half-maximal effect. The conditions noted are these: BG1Luc4E2 cells, ERE-luciferase agonist, 22 h; activation: at 70.3 µM (top of the series).
Chain of Estrogen receptor (Homo sapiens) (P03372 whole entry, looked up): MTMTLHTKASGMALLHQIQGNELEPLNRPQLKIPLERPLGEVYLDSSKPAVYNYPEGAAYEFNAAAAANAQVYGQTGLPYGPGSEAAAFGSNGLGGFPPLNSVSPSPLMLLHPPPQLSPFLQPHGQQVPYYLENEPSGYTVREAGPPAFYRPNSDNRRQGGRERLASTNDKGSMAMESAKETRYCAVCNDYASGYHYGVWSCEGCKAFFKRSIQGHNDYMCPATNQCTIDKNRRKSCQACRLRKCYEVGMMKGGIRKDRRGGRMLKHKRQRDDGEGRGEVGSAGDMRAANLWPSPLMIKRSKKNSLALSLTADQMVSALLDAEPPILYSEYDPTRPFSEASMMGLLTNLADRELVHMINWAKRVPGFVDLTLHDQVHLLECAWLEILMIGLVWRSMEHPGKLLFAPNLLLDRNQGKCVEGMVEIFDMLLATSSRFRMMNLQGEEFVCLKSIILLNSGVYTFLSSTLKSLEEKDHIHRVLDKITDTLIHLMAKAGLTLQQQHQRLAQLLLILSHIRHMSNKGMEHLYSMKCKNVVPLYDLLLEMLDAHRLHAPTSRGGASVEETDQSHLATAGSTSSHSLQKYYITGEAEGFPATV
Assay [5] is described as follows: qHTS assay to identify small molecule antagonists of the estrogen receptor alpha (ER-alpha) signaling pathway using the BG1 cell line - cell viability counter screen (AID 743081).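 Also: compound given together with 17beta-estradiol as the ER stimulus; nearly all actives have a fitted effect of over 45% in size.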
Assay [6] has as its target Aromatase (Homo sapiens) (UniProt P11511). Briefly: qHTS assay to identify aromatase inhibitors (AID 743083). Also: nearly all actives have a fitted effect of over 55% in size.
The target in assay [7] is Estrogen receptor (Homo sapiens) (UniProt P03372). Briefly: qHTS assay to identify small molecule antagonists of the estrogen receptor alpha (ER-alpha) signaling pathway (AID 743069; active = well fitted curve in the direction sought with a large enough effect in the signal ratio in the repeat runs, not every such curve was filed as active; inconclusive = weak or mixed curves, or effect the other way; inactive = no such curve, though single readings can be large or run the other way; the % refers to the signal ratio). The method, boiled down: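 Reporter cells (ER-alpha-bla, HEK293 background) are conditioned overnight in stripped-serum medium (2% charcoal-stripped FBS). Compound and 17beta-estradiol exposure runs 18 hr at 37C, 5% CO2.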

For assay [8] the target is unchanged. Kind of assay: qHTS assay to identify small molecule agonists of the estrogen receptor alpha (ER-alpha) signaling pathway (AID 743075; calls by dose curve;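 also: HEK293 GripTite cells with ER-alpha and UAS-driven beta-lactamase reporter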; also: potency is read from the fitted curve at half-maximal effect).
The nature of assay [9]: qHTS assay to identify small molecule antagonists of the estrogen receptor alpha (ER-alpha) signaling pathway using the BG1 cell line (AID 743080; calls by dose curve;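 also: BG1 cells stimulated with 17beta-estradiol alongside compound; nearly all actives have a fitted effect of over 25% in size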). The method, boiled down:
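Readout is ONE-Glo luminescence, taken 30 min at room temperature after reagent addition, preceded by a CellTiter-Fluor viability read; BG1-Luc-4E2 cells had received compound and 17beta-estradiol for 21.5 h at 37 C.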

Chain of Aromatase (Homo sapiens) (P11511 whole entry, looked up): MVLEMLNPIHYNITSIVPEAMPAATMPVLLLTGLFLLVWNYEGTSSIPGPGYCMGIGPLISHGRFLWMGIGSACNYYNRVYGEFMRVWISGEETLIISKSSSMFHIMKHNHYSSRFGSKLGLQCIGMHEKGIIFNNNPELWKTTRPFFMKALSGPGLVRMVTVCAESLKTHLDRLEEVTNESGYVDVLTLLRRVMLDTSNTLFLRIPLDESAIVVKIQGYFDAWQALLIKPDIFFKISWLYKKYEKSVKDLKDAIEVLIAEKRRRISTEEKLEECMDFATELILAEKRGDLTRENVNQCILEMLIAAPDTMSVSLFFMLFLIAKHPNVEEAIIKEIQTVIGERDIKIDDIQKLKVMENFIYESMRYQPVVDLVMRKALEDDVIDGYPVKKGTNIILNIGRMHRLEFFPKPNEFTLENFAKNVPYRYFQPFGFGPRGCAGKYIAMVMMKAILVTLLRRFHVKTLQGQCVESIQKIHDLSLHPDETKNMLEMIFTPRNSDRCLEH

With `CC1(C)O[C@@H]2C[C@H]3[C@@H]4C[C@H](F)C5=CC(=O)C=C[C@]5(C)[C@H]4[C@@H](O)C[C@]3(C)[C@]2(C(=O)CO)O1`, the Potency result in [1], in assay [3], in assay [4], in [5] and in [6] was “inactive” each time. Also, in [2], the molecule was classed as inactive.

Regarding `CC1=C(CC=O)C(C)(C)CCC1`, the Potency result in assay [1], in [3], in assay [5] and in assay [6] was “inactive” throughout. In addition, in [2], the call was inactive.

In the case of `C=CC(=O)OCC1CC2CC1C1CCC(COC(=O)C=C)C21` (stereo unspecified), in assay [1], the Potency is 61.1 µM (active). In addition, in assay [2], the molecule was classed as inactive. In addition, the Potency entry in assay [5] and in assay [6] was “inactive” each time.

Turning to `NNC(=O)CP(=O)(c1ccccc1)c1ccccc1`, the Potency entry in assay [1], in [3] and in [5] was “inactive” in each case. Besides, the molecule was classed as inactive in [2].

Turning to `CC(C)=CC(=O)C=C(C)C`, the molecule was called inactive in assay [2]. The Potency entry in [7], in assay [3], in [8], in [4], in assay [9] and in assay [5] was “inactive” throughout. In assay [6], the Potency result was “inactive”.

On to `CN1C(=O)c2ccccc2C1=O`, for which the Potency result in [1] and in [6] was “inactive” each time. Moreover, the outcome in assay [2] was inactive.

Consider `CCCCCCCCN`, for which the Potency result in [1], in assay [3], in assay [5] and in assay [6] was “inactive” in each case. Also, in assay [2], the molecule was classed as inactive.

Regarding `CCC1CO1` (stereo unspecified), the Potency entry in assay [1], in assay [5] and in assay [6] was “inactive” throughout. Besides, in assay [2], the outcome was inactive.

As for `CCOC(=O)[C@H](CCc1ccccc1)N[C@@H](C)C(=O)N(CC(=O)O)C1Cc2ccccc2C1`, the Potency result in assay [1], in assay [7], in assay [8], in assay [4], in assay [9] and in assay [5] was “inactive” in each case. In assay [6], the Potency entry was “inactive”. For the same molecule, the molecule was classed as inactive in assay [2].

As to `CCCCCC#CC(=O)OC`, the Potency result in assay [1], in [7], in [3], in assay [8], in [4] and in [9] was “inactive” in each case. Further, the Potency entry in [5] and in assay [6] was “inactive” each time. For the same molecule, the molecule was called inactive in [2].

For the molecule `CC(CCC(=O)O)C(=O)O` (stereo unspecified), the Potency entry in assay [1], in assay [3], in assay [5] and in assay [6] was “inactive” in each case. In assay [2], the molecule was called inactive.

Take `O=C=Nc1ccc(Cl)c(Cl)c1`: the Potency entry in [1], in [3], in assay [8], in assay [4], in assay [9] and in assay [5] was “inactive” in each case. Besides, the Potency entry in assay [6] is “inactive”. Moreover, the call in [2] was inactive.

As for `CN1CC(=O)N2[C@H](c3ccc4c(c3)OCO4)c3[nH]c4ccccc4c3C[C@@H]2C1=O`, the Potency result in assay [1], in [7], in assay [8], in [4], in assay [5] and in assay [6] was “inactive” throughout. Further, the molecule was classed as inactive in assay [2].

Take `OC[C@H]1O[C@@H](n2cnc3c(=S)nc[nH]c32)[C@H](O)[C@@H]1O`: the Potency in assay [1] was 23.7 µM (active). The molecule was called inactive in assay [2]. Besides, the Potency result in assay [8], in [4], in assay [5] and in [6] was “inactive” throughout.

With `O=C(O)c1cccc(-c2noc(-c3ccccc3F)n2)c1`, in [1], the Potency was 10.6 µM (active). Besides, the result in assay [2] was inactive. Further, the Potency entry in assay [5] and in assay [6] was “inactive” each time.

Take `CCOC(=O)C1=C(C)NC(C)=C(C(=O)OC)C1c1cccc(Cl)c1Cl` (stereo unspecified): the Potency in assay [1] was 18.8 µM (active); in [8], 10.7 µM [activator] (active). Further, in [2], the molecule was classed as inactive. Besides, the Potency result in assay [3], in [4], in [9], in assay [5] and in assay [6] was “inactive” in each case.

Turning to `O=C(/C=C/c1ccc(O)c(O)c1)O[C@@H]1C[C@@](OC(=O)/C=C/c2ccc(O)c(O)c2)(C(=O)O)C[C@@H](O)[C@@H]1O`, the Potency entry in assay [1], in assay [7], in assay [3], in assay [8], in assay [4] and in assay [9] was “inactive” in each case. Besides, the Potency result in assay [5] and in assay [6] was “inactive” in each case. Besides, the outcome in assay [2] was inactive.

Turning to `CCc1ccccc1`, the Potency entry in assay [7], in [3], in assay [8], in assay [4], in assay [9] and in [5] was “inactive” each time. In addition, in assay [6], the Potency entry was “inactive”.

With `CN(C)CCC=C1c2ccccc2C=Cc2ccccc21`, the Potency result in assay [3], in assay [8], in [4], in [9], in assay [5] and in assay [6] was “inactive” throughout.

Take `C/C=C(/C(=C/C)c1ccc(O)cc1)c1ccc(O)cc1`: the outcome in assay [2] was inactive. The Potency result in [3], in assay [9], in assay [5] and in assay [6] was “inactive” in each case. Also, the Potency is 0.0006 µM [inconclusive] (active) in assay [8] and 0.0003 µM (active) in assay [4].

Regarding `CCCCOc1ccc(OCCCN2CCOCC2)cc1`, the outcome in [2] was inactive. The Potency result in assay [7], in assay [3], in assay [8], in assay [4], in [9] and in assay [5] was “inactive” throughout. Moreover, in assay [6], the Potency result was “inactive”.

For `O=C1C(=O)c2ccccc2C(O)=C1C1CCC(c2ccc(Cl)cc2)CC1` (stereo unspecified), the molecule was classed as inactive in assay [2]. Moreover, the Potency in assay [3] was 2.04 µM (active). Moreover, the Potency result in [8], in assay [4], in assay [5] and in [6] was “inactive” in each case.

As for `C=CCc1ccccc1OCC(O)CNC(C)C` (stereo unspecified), the outcome in assay [2] was inactive. In addition, the Potency result in [3], in [5] and in assay [6] was “inactive” in each case.

Regarding `CC(=O)OCCN(CCOC(C)=O)c1ccc(N=Nc2ccc([N+](=O)[O-])cc2C#N)cc1`, the molecule was classed as inactive in assay [2]. Further, the Potency result in [3] is “inactive”.

As for `CN1CCCN=C1COC(=O)C(O)(c1ccccc1)C1CCCCC1` (stereo unspecified), in assay [2], the molecule was called inactive. The Potency entry in assay [7], in assay [8], in assay [4], in assay [9], in assay [5] and in [6] was “inactive” throughout.

Consider `COc1ccccc1N1CCN(CCCCNC(=O)c2ccc(-c3ccc(C(C)=O)cc3)cc2)CC1`, for which the call in assay [2] was inactive. Also, the Potency entry in [7], in assay [3], in assay [8], in assay [4] and in [6] was “inactive” in each case.
